Assay results reported in PubChem BioAssay (NCATS).
Results filed as inconclusive are left out. Activity calls are given as the source filed them. The call rests on the fitted dose curve; in most records, active means well fitted cell-killing curve with a large enough effect; inconclusive means small, poorly fitted or top-dose-only effect, or effect the other way; inactive means flat fitted curve, though single readings scatter.

Legend:
Experiment in all cases: Primary qHTS to identify gynecologic anti-cancer compounds using libraries of approved drugs and bioactive compounds (AID 1345084); further: nearly all actives have a fitted effect of over 55% in size
C33A = conditions: Gynecologic cancer cell panel viability, ATPlite luminescence, 48 h; series mostly up to 57.5 µM
Procedure, shortened: (§1)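 48 h compound exposure at 37 C, 5% CO2; five-point qHTS. ATPlite luminescence readout of cell ATP.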

CAOV3 = conditions: Gynecologic cancer cell panel viability, ATPlite luminescence, 48 h; series mostly up to 57.5 µM
Procedure, shortened: as §1

CASKI = conditions: Gynecologic cancer cell panel viability, ATPlite luminescence, 48 h; series mostly up to 57.5 µM
Procedure, shortened: as §1

Es-2 = conditions: Gynecologic cancer cell panel viability, ATPlite luminescence, 48 h; series mostly up to 57.5 µM
Procedure, shortened: as §1

HeLa = conditions: Gynecologic cancer cell panel viability, ATPlite luminescence, 48 h; series mostly up to 57.5 µM
Procedure, shortened: as §1

Hek293T = conditions: Gynecologic cancer cell panel viability, ATPlite luminescence, 48 h, control line for the selectivity index; series mostly up to 57.5 µM
Procedure, shortened: as §1

JEG-3 = conditions: Gynecologic cancer cell panel viability, ATPlite luminescence, 48 h; series mostly up to 57.5 µM
Procedure, shortened: as §1

OV90 = conditions: Gynecologic cancer cell panel viability, ATPlite luminescence, 48 h; series mostly up to 57.5 µM
Procedure, shortened: as §1

PA-1 = conditions: Gynecologic cancer cell panel viability, ATPlite luminescence, 48 h; series mostly up to 57.5 µM
Procedure, shortened: as §1

SKOV3 = conditions: Gynecologic cancer cell panel viability, ATPlite luminescence, 48 h; series mostly up to 57.5 µM
Procedure, shortened: as §1

Tov-21-G = conditions: Gynecologic cancer cell panel viability, ATPlite luminescence, 48 h; series mostly up to 57.5 µM
Procedure, shortened: as §1

Tov112D = conditions: Gynecologic cancer cell panel viability, ATPlite luminescence, 48 h; series mostly up to 57.5 µM
Procedure, shortened: as §1
On the % scale 0 is the no-effect control and ±100 the full control effect.

C[C@]12C=C[C@@]3(CCC4[C@](C)(CO)CCC[C@@]4(C)C3CC1)C2 (stereo partly specified)
inactive: Potency (C33A) | Potency (CAOV3) | Potency (CASKI) | Potency (Es-2) | Potency (HeLa) | Potency (Hek293T) | Potency (JEG-3) | Potency (OV90) | Potency (PA-1) | Potency (SKOV3) | Potency (Tov-21-G) | Potency (Tov112D)

N#C[C@@H]1CCCN1C(=O)CNC12CC3CC(CC(O)(C3)C1)C2
inactive: Potency (C33A) | Potency (CAOV3) | Potency (CASKI) | Potency (Es-2) | Potency (HeLa) | Potency (Hek293T) | Potency (JEG-3) | Potency (OV90) | Potency (PA-1) | Potency (SKOV3) | Potency (Tov-21-G) | Potency (Tov112D)

COc1ccc(/C=C/C(=O)O[C@@H]2[C@@H](O)[C@@H](O)[C@H](O[C@@H]3C=C(CO)[C@H]4[C@H](O[C@@H]5O[C@H](CO)[C@@H](O)[C@H](O)[C@H]5O)OC=C[C@H]43)O[C@H]2C)cc1O
inactive: Potency (C33A) | Potency (CAOV3) | Potency (CASKI) | Potency (Es-2) | Potency (HeLa) | Potency (Hek293T) | Potency (JEG-3) | Potency (OV90) | Potency (PA-1) | Potency (SKOV3) | Potency (Tov-21-G) | Potency (Tov112D)

C=C1[C@H](OC(C)=O)[C@H]2[C@@H](OC(C)=O)[C@](C)(OC(C)=O)C[C@]2(OC(C)=O)C(=O)[C@H](C)/C=C/C(C)(C)C(=O)[C@H](OC(=O)C(C)C)[C@H]1OC(C)=O
inactive: Potency (C33A) | Potency (CAOV3) | Potency (CASKI) | Potency (Es-2) | Potency (HeLa) | Potency (Hek293T) | Potency (JEG-3) | Potency (OV90) | Potency (PA-1) | Potency (SKOV3) | Potency (Tov-21-G) | Potency (Tov112D)

COC(=O)CC(O)CC(O)/C=C/c1c(C)ccc2c1C(O)CC(C)C2 (stereo unspecified)
inactive: Potency (C33A) | Potency (CAOV3) | Potency (CASKI) | Potency (Es-2) | Potency (HeLa) | Potency (Hek293T) | Potency (JEG-3) | Potency (OV90) | Potency (PA-1) | Potency (SKOV3) | Potency (Tov-21-G) | Potency (Tov112D)

COc1ccc(C2COc3cc(O)ccc3C2)c(O)c1 (stereo unspecified)
inactive: Potency (C33A) | Potency (CAOV3) | Potency (CASKI) | Potency (Es-2) | Potency (HeLa) | Potency (Hek293T) | Potency (JEG-3) | Potency (OV90) | Potency (PA-1) | Potency (SKOV3) | Potency (Tov-21-G) | Potency (Tov112D)

CC(=O)O[C@@H]1C[C@@H](OC(C)=O)C(C)(C)/C=C/[C@H](C)[C@H](OC(C)=O)[C@@]2(O)C[C@H](C)[C@H](OC(=O)c3ccccc3)[C@@H]2/C=C/1C
inactive: Potency (C33A) | Potency (CAOV3) | Potency (CASKI) | Potency (Es-2) | Potency (HeLa) | Potency (Hek293T) | Potency (JEG-3) | Potency (OV90) | Potency (PA-1) | Potency (SKOV3) | Potency (Tov-21-G) | Potency (Tov112D)

O=c1[nH]ccc2cc(OC3CCNCC3)ccc12
inactive: Potency (C33A) | Potency (CAOV3) | Potency (CASKI) | Potency (Es-2) | Potency (HeLa) | Potency (Hek293T) | Potency (JEG-3) | Potency (OV90) | Potency (PA-1) | Potency (SKOV3) | Potency (Tov-21-G) | Potency (Tov112D)

CC(C)=CC/C=C(\C)[C@H]1CC[C@]2(C)[C@@H]1[C@H](O)C[C@@H]1[C@@]3(C)CC[C@H](O)C(C)(C)[C@@H]3[C@@H](O[C@@H]3O[C@H](CO)[C@@H](O)[C@H](O)[C@H]3O)C[C@]12C
inactive: Potency (C33A) | Potency (CAOV3) | Potency (CASKI) | Potency (Es-2) | Potency (HeLa) | Potency (Hek293T) | Potency (JEG-3) | Potency (OV90) | Potency (PA-1) | Potency (SKOV3) | Potency (Tov-21-G) | Potency (Tov112D)

O=C(O)Cc1ccc2oc(-c3ccc(NC(=O)/C=C/c4ccc(Br)cc4)c(F)c3)nc2c1
inactive: Potency (C33A) | Potency (CAOV3) | Potency (CASKI) | Potency (Es-2) | Potency (HeLa) | Potency (Hek293T) | Potency (JEG-3) | Potency (OV90) | Potency (PA-1) | Potency (SKOV3) | Potency (Tov-21-G) | Potency (Tov112D)

CC(C)[C@H]1CC[C@@]2(O)COC(=O)[C@H]2[C@@H]1/C=C(\CO)C(=O)O
inactive: Potency (C33A) | Potency (CAOV3) | Potency (CASKI) | Potency (Es-2) | Potency (HeLa) | Potency (Hek293T) | Potency (JEG-3) | Potency (OV90) | Potency (PA-1) | Potency (SKOV3) | Potency (Tov-21-G) | Potency (Tov112D)

COCC1OC(OC(C)(C)C2CCC3(C)C=C(C4CCC5C4(C)CC(O)C4OC(C(C)(C)OC6OC(CO)C(O)C(O)C6NC(C)=O)CCC45C)CCC3O2)C(NC(C)=O)C(O)C1O (stereo unspecified)
inactive: activity change, negative = cytotoxicity (C33A) 10.6% [at 11.6 µM] | activity change, negative = cytotoxicity (CAOV3) -5.9% [at 11.6 µM] | activity change, negative = cytotoxicity (CASKI) 12.8% [at 11.6 µM] | activity change, negative = cytotoxicity (Es-2) 0.877% [at 11.6 µM] | activity change, negative = cytotoxicity (HeLa) 1.62% [at 11.6 µM] | activity change, negative = cytotoxicity (Hek293T) -4.4% [at 11.6 µM] | activity change, negative = cytotoxicity (JEG-3) 3.33% [at 11.6 µM] | activity change, negative = cytotoxicity (OV90) 3.61% [at 11.6 µM] | activity change, negative = cytotoxicity (PA-1) -1.55% [at 11.6 µM] | activity change, negative = cytotoxicity (SKOV3) 9.88% [at 11.6 µM] | activity change, negative = cytotoxicity (Tov-21-G) 1.68% [at 11.6 µM] | activity change, negative = cytotoxicity (Tov112D) -1.97% [at 11.6 µM]

C=C(C)C1CCC2(C(=O)O[C@@H]3O[C@H](CO[C@@H]4O[C@H](CO)[C@@H](O)[C@H](O)[C@H]4O)[C@@H](O)[C@H](O[C@@H]4O[C@@H](C)[C@H](O)[C@@H](O)[C@H]4O)[C@H]3O)CCC3(C(=O)O)C(CCC4C5(C)CCC(O)C(C)(C)C5CCC43C)C12 (stereo partly specified)
inactive: activity change, negative = cytotoxicity (C33A) -9.37% [at 11.6 µM] | activity change, negative = cytotoxicity (CAOV3) -3.74% [at 11.6 µM] | activity change, negative = cytotoxicity (CASKI) 13.9% [at 11.6 µM] | activity change, negative = cytotoxicity (Es-2) 1.26% [at 11.6 µM] | activity change, negative = cytotoxicity (HeLa) -0.105% [at 11.6 µM] | activity change, negative = cytotoxicity (Hek293T) -3.68% [at 11.6 µM] | activity change, negative = cytotoxicity (JEG-3) 18.7% [at 11.6 µM] | activity change, negative = cytotoxicity (OV90) 15.5% [at 11.6 µM] | activity change, negative = cytotoxicity (PA-1) -1.76% [at 11.6 µM] | activity change, negative = cytotoxicity (SKOV3) -5.29% [at 11.6 µM] | activity change, negative = cytotoxicity (Tov-21-G) 9.18% [at 11.6 µM] | activity change, negative = cytotoxicity (Tov112D) 11.4% [at 11.6 µM]
